The record followed here is PubChem BioAssay (EPA / NIEHS).

A short description of assay [1]: ATG_PBREM_CIS: Attagene CIS-FACTORIAL HepG2 Assay for human Phenobarbital-responsive Enhancer Module (PBREM) (AID 2282955). Conditions: HepG2 PBREM cis-reporter, Attagene multiplexed transcription; actives raise or lower the signal. Put shortly: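 HepG2 cells transiently transfected with multiple cis-regulated reporter units measure endogenous transcription factor activity; 24 h compound exposure. Reporter mRNA quantified by RT-PCR, fluorescent labelling, HpaI digestion and capillary electrophoresis; bidirectional fit versus DMSO.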

In assay [2] the target is Paired box protein Pax-6 (Homo sapiens) (UniProt P26367). Kind of assay: ATG_Pax6_CIS: Attagene CIS-FACTORIAL HepG2 Assay for human Paired Box 6 (PAX6) (AID 2282956). Conditions: HepG2 CIS-FACTORIAL PAX6 reporter transcription, RNA readout; actives raise or lower the signal. The gist of the method:
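Transient MRTU transfection of HepG2 → compound exposure 24 h → TriZol RNA, oligo(dT) RT → PCR, 6-FAM primer extension, HpaI cut → capillary electrophoresis; activity fitted both directions against DMSO.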

The nature of assay [3]: ATG_PXRE_CIS: Attagene CIS-FACTORIAL HepG2 Assay for human Pregnane X Receptor Element (PXRE) (AID 2282957). Conditions: HepG2 Attagene CIS-FACTORIAL PXRE reporter, mRNA; actives raise or lower the signal. Put shortly: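 HepG2 cells transiently transfected with cis-regulated multiple reporter transcription units; endogenous factor activity measured as reporter mRNA 24 h after dosing. RT-PCR, fluorescent primer extension, HpaI digestion, capillary electrophoresis; bidirectional fit versus DMSO baseline.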

The nature of assay [4]: ATG_PPRE_CIS: Attagene CIS-FACTORIAL HepG2 Assay for human Peroxisome Proliferator-activated Response Element (PPRE) (AID 2282958). Conditions: HepG2 PPRE cis-element reporter, Attagene transcription factor profiling; actives raise or lower the signal. The gist of the method:
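HepG2 cells are transiently transfected with multiplexed cis-promoter reporter units to report endogenous PPAR activity. After 24 h dosing, reporter mRNA is read by RT-PCR and capillary electrophoresis. Fitting is bidirectional against DMSO.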

Assay [5] can be described thus: ATG_RORE_CIS: Attagene CIS-FACTORIAL HepG2 Assay for human RAR-related Orphan Receptor Element (RORE) (AID 2282959). The note with it: HepG2 Attagene cis-factorial RORE reporter, mRNA; actives raise or lower the signal. Put shortly: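 HepG2 cells carrying transiently transfected cis-regulated reporter units; RORE-driven reporter mRNA quantified 24 h post-dosing by RT-PCR, 6-FAM primer extension, HpaI digestion and capillary electrophoresis. Bidirectional fit versus DMSO.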

Assay [6] in a line: ATG_Sox_CIS: Attagene CIS-FACTORIAL HepG2 Assay for human SRY-box transcription factor (SOX) (AID 2282960). Conditions: HepG2 Attagene cis-factorial SOX reporter, mRNA; actives raise or lower the signal. Put shortly: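 HepG2 cells transiently transfected with multiple cis-regulated reporter units, then dosed for 24 h. Reporter mRNA quantified by RT-PCR, fluorescent labelling, HpaI digestion and capillary electrophoresis; bidirectional fit versus DMSO.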

Assay [7] addresses Transcription factor Sp1 (Homo sapiens) (UniProt P08047). Kind of assay: ATG_Sp1_CIS: Attagene CIS-FACTORIAL HepG2 Assay for human Specificity Protein 1 (Sp1) (AID 2282961). The note with it: HepG2 Sp1 cis-reporter transcription, actives raise or lower the signal. Put shortly:
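HepG2 cells transiently transfected with multiplexed cis-regulated reporter constructs, chemical exposure 24 h. Reporter mRNA quantified by RT-PCR with capillary electrophoresis; bidirectional fit relative to DMSO.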

A short description of assay [8]: ATG_SREBP_CIS: Attagene CIS-FACTORIAL HepG2 Assay for human Sterol Regulatory Element Binding (SREBP) (AID 2282962). The note with it: HepG2 Attagene cis-factorial SREBP reporter, mRNA; actives raise or lower the signal. The gist of the method:
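Transfected HepG2 (cis-regulated reporter library, endogenous TFs) → compound 24 h → total RNA → oligo(dT) RT → reporter-specific PCR → FAM primer extension, HpaI cut → CE fluorescence. Fit bidirectional vs DMSO.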

The target in assay [9] is Signal transducer and activator of transcription 3 (Homo sapiens) (UniProt P40763). Kind of assay: ATG_STAT3_CIS: Attagene CIS-FACTORIAL HepG2 Assay for human Signal Transducer and Activator of Transcription 3 (STAT3) (AID 2282963). Conditions: HepG2, Attagene cis-factorial STAT3 reporter transcription; actives raise or lower the signal. Put shortly:
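Transcript-level reporter assay. HepG2 transient MRTU transfection, 24 h exposure, fluorescence detection after RT-PCR and CE; DMSO baseline.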

Assay [10] is described as follows: ATG_TA_CIS: Attagene CIS-FACTORIAL HepG2 Assay for human TA Basal Promoter (AID 2282964). Conditions: HepG2 Attagene CIS-factorial TA basal promoter reporter; actives raise or lower the signal. The gist of the method:
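Background internal-marker endpoint from a 52-component HepG2 cis-reporter panel. Cells treated 24 h; reporter transcripts quantified via RT-PCR and CE fluorescence against DMSO baseline.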

Structures are written as SMILES. Activity calls are given as the source filed them. Rule for the calls: active = hit-call score of the fitted dose curve at least 0.9, where 1 is the maximum; inactive = score below 0.9.

By AC50 is commonly meant the midpoint of the concentration-response curve, whichever way the signal moves.

Chain of Paired box protein Pax-6 (Homo sapiens) (P26367 whole entry, looked up): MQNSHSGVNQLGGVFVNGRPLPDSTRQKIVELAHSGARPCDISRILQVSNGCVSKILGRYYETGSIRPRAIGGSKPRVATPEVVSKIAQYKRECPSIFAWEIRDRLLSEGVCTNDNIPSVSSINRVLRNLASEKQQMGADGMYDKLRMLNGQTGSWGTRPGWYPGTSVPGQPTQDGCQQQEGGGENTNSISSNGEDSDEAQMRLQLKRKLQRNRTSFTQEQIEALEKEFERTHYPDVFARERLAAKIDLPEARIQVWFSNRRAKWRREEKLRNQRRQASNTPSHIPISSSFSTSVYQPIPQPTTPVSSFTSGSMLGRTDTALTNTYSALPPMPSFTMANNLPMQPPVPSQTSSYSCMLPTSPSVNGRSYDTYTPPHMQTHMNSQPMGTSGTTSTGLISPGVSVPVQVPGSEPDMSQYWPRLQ
Chain of Transcription factor Sp1 (Homo sapiens) (P08047 whole entry, looked up): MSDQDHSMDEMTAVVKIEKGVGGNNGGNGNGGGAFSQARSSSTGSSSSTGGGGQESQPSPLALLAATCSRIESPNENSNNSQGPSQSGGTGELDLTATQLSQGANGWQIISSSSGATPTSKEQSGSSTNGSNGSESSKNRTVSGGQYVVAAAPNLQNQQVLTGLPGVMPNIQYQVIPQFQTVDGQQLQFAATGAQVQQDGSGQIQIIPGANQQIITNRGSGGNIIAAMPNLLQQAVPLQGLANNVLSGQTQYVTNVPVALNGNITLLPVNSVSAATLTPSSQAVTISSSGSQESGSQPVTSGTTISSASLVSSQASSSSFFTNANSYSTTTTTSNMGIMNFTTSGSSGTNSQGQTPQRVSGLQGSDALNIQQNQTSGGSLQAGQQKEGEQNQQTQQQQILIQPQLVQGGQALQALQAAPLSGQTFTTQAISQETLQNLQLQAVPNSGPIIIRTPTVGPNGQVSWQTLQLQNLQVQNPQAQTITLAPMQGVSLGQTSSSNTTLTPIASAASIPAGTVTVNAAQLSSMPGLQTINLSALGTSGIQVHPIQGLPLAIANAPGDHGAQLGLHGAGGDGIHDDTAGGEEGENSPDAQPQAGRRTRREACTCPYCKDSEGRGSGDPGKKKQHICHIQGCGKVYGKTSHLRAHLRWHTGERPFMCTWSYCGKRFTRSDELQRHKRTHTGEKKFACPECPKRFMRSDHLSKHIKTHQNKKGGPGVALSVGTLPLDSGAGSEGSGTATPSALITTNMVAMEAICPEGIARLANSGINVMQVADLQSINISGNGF
Chain of Signal transducer and activator of transcription 3 (Homo sapiens) (P40763 whole entry, looked up): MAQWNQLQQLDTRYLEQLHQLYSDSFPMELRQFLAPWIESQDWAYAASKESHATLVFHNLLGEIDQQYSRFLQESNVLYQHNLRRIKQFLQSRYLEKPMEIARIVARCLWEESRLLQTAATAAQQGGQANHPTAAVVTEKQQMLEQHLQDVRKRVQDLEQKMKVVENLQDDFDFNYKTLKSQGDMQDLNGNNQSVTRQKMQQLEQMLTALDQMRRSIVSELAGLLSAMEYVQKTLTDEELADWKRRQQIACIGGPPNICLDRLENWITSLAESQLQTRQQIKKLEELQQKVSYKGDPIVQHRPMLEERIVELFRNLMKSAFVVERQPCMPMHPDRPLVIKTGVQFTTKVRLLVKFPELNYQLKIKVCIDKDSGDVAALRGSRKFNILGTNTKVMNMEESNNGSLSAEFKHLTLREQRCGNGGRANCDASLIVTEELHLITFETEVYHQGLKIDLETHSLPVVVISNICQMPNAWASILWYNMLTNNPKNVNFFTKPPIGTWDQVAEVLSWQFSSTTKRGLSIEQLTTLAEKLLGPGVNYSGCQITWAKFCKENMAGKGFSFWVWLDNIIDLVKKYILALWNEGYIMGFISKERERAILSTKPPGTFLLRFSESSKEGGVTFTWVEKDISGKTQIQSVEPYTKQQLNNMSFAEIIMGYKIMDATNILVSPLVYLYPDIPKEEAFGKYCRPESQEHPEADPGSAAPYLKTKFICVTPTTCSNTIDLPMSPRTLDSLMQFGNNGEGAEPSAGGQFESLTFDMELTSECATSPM

Turning to `FC(F)(F)C(F)(F)C(F)(F)C(F)(F)C(F)(F)C(F)(F)C(F)(F)I`, the result in assay [1], in assay [2], in assay [3], in assay [4], in assay [5] and in assay [6] was inactive. The result in assay [7], in [8], in assay [9] and in assay [10] was inactive.

`CCCCCCCCCCCCCCCC[N+](C)(C)Cc1ccccc1`: the outcome in assay [1], in assay [2], in assay [3], in assay [4], in [5] and in assay [6] was inactive. Also, the molecule was called inactive in assay [8], in assay [9] and in assay [10]. Moreover, in assay [7], the AC50 is 132 µM (active).

Regarding `CCN(CC)c1ccc2c(C)cc(=O)oc2c1`, the outcome in assay [1], in [5], in [6], in assay [7], in assay [8] and in assay [9] was inactive. Moreover, the molecule was called inactive in [10]. Besides, the figures for the AC50 in assay [2], in [3] and in assay [4] were 65.9 µM (active), 2.92 µM (active) and 50.2 µM (active), respectively.

As for `FC(F)(F)C(F)(F)CNCC(F)(F)C(F)(F)F`, the outcome in assay [1], in [2], in assay [3], in assay [4], in assay [5] and in [6] was inactive. Moreover, the outcome in assay [7], in [8], in [9] and in assay [10] was inactive.

On to `CC(Cc1ccc(O)c(O)c1)C(C)Cc1ccc(O)c(O)c1` (configuration not stated), for which the AC50 is 9.19 µM (active) in assay [1]; 22.1 µM (active) in [2]; 8.39 µM (active) in assay [3]; 6.13 µM (active) in assay [5]; 8.73 µM (active) in assay [7]; 18.4 µM (active) in assay [10]. The outcome in assay [4], in [8] and in [9] was inactive.

Consider `C=CC(=O)OCC(F)(F)C(F)(F)C(F)(F)C(F)(F)C(F)(F)C(F)(F)C(F)(F)F`, for which the result in assay [1], in assay [2], in assay [3], in assay [4], in assay [6] and in assay [7] was inactive. Moreover, the molecule was classed as inactive in assay [8], in assay [9] and in [10].

For the molecule `FC(F)(F)C(F)(F)C(F)(F)C(F)(F)C(F)(F)C(F)(F)C(F)(F)C(F)(F)CCS`, the result in assay [1], in [2], in [3], in assay [4], in [6] and in assay [7] was inactive. The molecule was classed as inactive in assay [8], in assay [9] and in assay [10].

Take `O=C(O)C(F)(F)C(F)(F)C(F)(F)C(F)(F)C(F)(F)C(F)(F)C(F)(F)C(F)(F)C(F)(F)C(F)(F)C(F)(F)C(F)(F)C(F)(F)F`: the outcome in [1], in assay [2], in [4], in assay [5], in assay [7] and in [8] was inactive. Moreover, the call in [9] and in [10] was inactive. Further, the concentration at half-maximal activity (AC50) in [3] was 21.8 µM (active).

Consider `FC(F)(F)C(F)(F)C(F)(F)C(F)(F)C(F)(F)C(F)(F)C(F)(F)C(F)(F)F`, for which the result in [1], in assay [2], in assay [3], in assay [4], in assay [5] and in assay [7] was inactive. The call in assay [8], in assay [9] and in assay [10] was inactive.

On to `CC(C)(C)C(=O)CC(=O)C(F)(F)C(F)(F)C(F)(F)F`, for which the result in assay [1], in [2], in [3], in assay [4], in assay [6] and in assay [7] was inactive. Moreover, the molecule was classed as inactive in assay [8], in [9] and in assay [10].

Turning to `O=C(O)C(F)(F)C(F)(F)C(F)(F)C(F)(F)C(F)(F)C(F)(F)C(F)(F)C(F)(F)C(F)(F)C(F)F`, the result in assay [1], in assay [2], in assay [5], in assay [7], in assay [8] and in [9] was inactive. In [10], the call was inactive. Moreover, the AC50 in assay [3] was 18.8 µM (active); in assay [4] it was 9.33 µM (active).

Regarding `OCC(F)(F)C(F)(F)C(F)(F)F`, the outcome in [1], in [2], in assay [3], in [4], in [5] and in assay [7] was inactive. The molecule was called inactive in assay [8], in assay [9] and in [10].
